Screening data from PubChem.
Hits are enriched below; roughly 7.9% of the tested compounds scored in any of these assays.
KB-3-1 cytotox = kills parental KB-3-1 adenocarcinoma cells | KB-3-1 viability, CellTiter-Glo ATP luminescence, 72 h | Potency, µM (series often up to 46.1 µM), most hits filed as cytotoxic | 1.4% of 400,000 active | AID 1347075; note: % is set by controls: 0 for no effect and ±100 for the full control effect; nearly all actives have a fitted effect of over 60% in size
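Luminescent ATP read-out (CellTiter-Glo) measures survival of drug-naive KB-3-1 cells after 72 h compound exposure at 37 °C. Titration series was screened from lowest to highest concentration, with DMSO vehicle plates as background controls.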
SW480 rerep = inducers of DNA re-replication in SW480 colon cancer cells; 1.8% of 340,000 active; SW480 DNA re-replication, Hoechst DNA content imaging, 48 h; Potency, µM (top dose mostly 46.1 µM), for inactives: top-dose re-replication activation, usual class: activators; note: % of control where 0% means no effect; nearly all actives have a fitted effect of over 55% in size
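Cells (250 per well) received 23 nL compound or DMSO by pin tool and were kept 48 hr at 37 C, 5% CO2. Nuclei were then stained with Hoechst for 40 min and scanned for DNA content.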
HT1080-NT tox = kills 2HG-producing HT-1080-NT fibrosarcoma cells; HT-1080-NT fibrosarcoma viability, CellTiter-Glo ATP luminescence, 48 h; 1.6% of 360,000 active; Potency, µM (highest dose often 46.1 µM), for inactives: at the top dose activity, negative = less viability, usual class: cytotoxic; AID 686970;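 note: NT is the 2HG producing partner of a matched IDH1 knockdown line; 0% = DMSO-treated cells and -100% = media-only wells without cells; nearly all actives have a fitted effect of over 55% in size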
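A 48-hour cytotoxicity screen used HT-1080-NT cells plated 2 hours before compound delivery. ATP-based CellTiter-Glo luminescence measured viability, normalized to DMSO and no-cell controls.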
MCF10A rerep = inducers of DNA re-replication in MCF 10A breast cells; MCF 10A DNA re-replication, Hoechst nuclear intensity, 48 h; Potency, µM (titrated, usually from 46.1 µM), without a hit: at the highest dose activity, positive = re-replication, actives largely listed as activators; 2.9% of 350,000 active; AID 624296; note: % of control where 0% means no effect; nearly all actives have a fitted effect of over 50% in size
HT1080 IDH1KD tx = toxicity to HT-1080 IDH1 knockdown cells (counter line); HT-1080 IDH1 knockdown viability, ATP luminescence, 48 h; 2% of 360,000 active; Potency, µM (doses to about 46.1 µM), for inactives: at the highest dose activity, negative = toxicity, usual class: cytotoxic;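 note: 0% = DMSO wells and -100% = cell-free medium wells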
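Assay cells: HT-1080 with IDH1 knockdown, 750 per well, RPMI/5% FBS. Exposure: 48 h at 37 °C following 2 h pre-incubation. Read: CellTiter-Glo luminescence; fitted concentration-response, curve class assigned.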
KB-V1 cytotox = kills drug-selected multidrug resistant KB-V1 cells; KB-V1 MDR cells viability, CellTiter-Glo, 72 h; Potency, µM (highest dose often 46.1 µM), hits mostly cytotoxic; 3.4% of 400,000 active; AID 1347076; note: % is set by controls: 0 for no effect and ±100 for the full control effect; nearly all actives have a fitted effect of over 60% in size
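KB-V1 MDR subline cells in DMEM (phenol-red free, 10% FBS) exposed to compounds in qHTS concentration series for 72 h at 37 degrees C. Viability read by CellTiter-Glo luminescence; concentration-effect curves fitted after normalization and correction.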
* marks the source's active call; other numbers are inactive results; i = inactive; ? = inconclusive; . = no result given. Calls come from the whole dose curve; as a rule, active = well fitted curve in the direction sought with a large enough effect; inconclusive = small, poorly fitted or top-dose-only effect, or another doubt; inactive = no such curve, though single readings can be large; an effect the other way counts as inactive or inconclusive. Potency is the fitted concentration of half-maximal effect.

SMILES	KB-3-1 cytotox	SW480 rerep	HT1080-NT tox	MCF10A rerep	HT1080 IDH1KD tx	KB-V1 cytotox
NC(=O)COC(=O)c1cc([N+](=O)[O-])ccc1NCCO	i	-4%	5%	9%	10%	i
CCSc1nccc(-c2nn(-c3ccc(C)cc3)ccc2=O)n1	2.1µM*	7.3µM*	10µM*	5.2µM*	9.2µM*	2.6µM*
CCCCn1nc(C(=O)NC2CCCCCC2)c2ccccc2c1=O	.	-1%	11%	-7%	4%	.
CCOc1ccc(N2CC(c3nc4ccccc4n3CCCOc3ccc(OC)cc3)CC2=O)cc1 (centres undefined)	i	.	.	.	.	i
Cc1ccc(NC(=O)c2cc3nc(-c4ccc5c(c4)OCO5)cc(C(F)(F)F)n3n2)cc1Cl	i	.	.	.	.	i
Cc1cc(/C=N/NC(=O)Cn2c3ccccc3c(=O)c3ccccc32)c(C)n1-c1ccccc1	i	28%	?	21µM*	?	i
Oc1c(C(c2ccccc2F)N2CCCCC2)sc2nc(-c3ccco3)nn12 (centres undefined)	i	.	.	.	.	i
OC(CN1CCCC1)c1ccccc1 (centres undefined)	i	.	.	.	.	i
CNc1snc(C)c1C(=O)OCC(=O)Nc1ccc(C)cc1F	i	-5%	-9%	?	-23%	12µM*
CC1CC(C)CN(C(=S)SCc2nc(N)nc(Nc3ccccc3)n2)C1 (centres undefined)	?	-33%	?	?	33µM*	?
CCCCc1ccc(NC(=O)N2CCN(c3cc(C)nc4ccccc34)CC2)c(C)c1	?	21µM*	?	17%	-28%	?
COCCNc1oc(-c2ccc(C)cc2)nc1C#N	i	-173%	2%	2%	10%	23µM*
CC(=O)Nc1ccc2nc(NC(=O)c3ccc([N+](=O)[O-])o3)sc2c1	9.2µM*	3.3µM*	?	0.65µM*	5.2µM*	16µM*
CCOc1ccc2nc(N3CCCC(C(=O)Nc4ccc(Br)c(C)c4)C3)sc2c1 (centres undefined)	i	.	.	.	.	i
C[C@H](CO)N1C[C@H](C)[C@@H](CN(C)C(=O)CN2CCOCC2)Oc2cc(Br)ccc2S1(=O)=O	i	.	1%	.	2%	i
C[C@@H]1CNC(=O)c2c(C(=O)NCC(=O)OC(C)(C)C)ncn21	i	.	17%	.	9%	i
Cc1c(Cl)cccc1NC(=O)C(=O)NCC(c1cccnc1)N1CCN(c2ccccc2)CC1 (centres undefined)	i	.	.	.	.	i
COC(=O)c1ccc(/C=C/c2c(-c3ccsc3)oc3ccc(N4CCOCC4)cc23)cc1	?	-4%	2%	5.8µM*	0%	i
CCOC(=O)CSc1nc(C2CC2)cc(-c2ccc(Cl)cc2)c1C#N	i	-49%	6%	26%	3%	21µM*
O=c1[nH]nc(SCCS(=O)(=O)c2ccc(F)cc2)n1-c1ccc2c(c1)OCCO2	i	?	-17%	?	?	i
N#CCC(=O)Nc1ncc(Cc2ccccc2Cl)s1	i	?	-7%	15µM*	-30%	i
C=CCn1c(Cc2cccs2)nnc1SCC(=O)c1ccc2ccccc2c1	i	27%	-1%	12µM*	7%	?
CCCCN(CC)c1nc(-c2ccccc2F)nc2ccccc12	i	.	.	.	.	i
O=C(NCc1ccc2c(c1)CCN2C(=O)c1ccc(Cl)cc1)c1ccco1	i	.	.	.	.	i
CCN(CC)c1c([N+](=O)[O-])ncn1C	i	-4%	10%	1%	12%	i
SMILES	KB-3-1 cytotox	SW480 rerep	HT1080-NT tox	MCF10A rerep	HT1080 IDH1KD tx	KB-V1 cytotox
CCOc1ccccc1N1CC(C(=O)NCCC2=CCCCC2)CC1=O (centres undefined)	i	-63%	0%	-9%	-3%	i
Cc1csc(NC(=O)c2sc3nc(-c4cccs4)ccc3c2N)n1	i	?	-9%	1%	?	21µM*
O=C(Nc1nc(-c2ccc(Cl)s2)cs1)c1ccncc1	?	-3%	1%	2%	-3%	6.5µM*
COc1ccc(CCNC(=O)c2cccc3c2C(=O)N(C2CCCCC2)C3)cc1OC	i	-7%	-22%	13%	-11%	18µM*
CCOc1ccc2c(c1)C(=O)C(=O)N2CC1COc2ccccc2O1 (centres undefined)	13µM*	8.2µM*	0%	?	9%	i
Cc1cc(C)nc(N2CCCC(C(=O)NC(C)CCc3ccco3)C2)n1 (centres undefined)	i	0%	-4%	5%	12%	10µM*
Cc1c(Cl)cccc1NC(=O)Cn1nc(C(F)(F)F)c2c1CCC2	i	.	.	.	.	i
C=CC[n+]1c(-c2ccc(Cl)cc2Cl)csc1Nc1c(C)n(C)n(-c2ccccc2)c1=O	?	?	21µM*	?	15µM*	i
Cc1cccn2c(=O)cc(COc3cccc(NC(=O)Nc4cccc(Cl)c4)c3)nc12	i	.	.	.	.	i
Cc1cc(-c2ccc(C)c(S(=O)(=O)NCC3CCN(Cc4ccc(F)cc4)CC3)c2)on1	?	2.9µM*	?	13%	?	i
Cc1cccc(NC(=S)N/C(=N/S(=O)(=O)c2ccccc2)c2ccccc2)c1	i	-2%	-6%	1%	15%	i
N#C/C(=C\c1ccc(N2CCOCC2)o1)C(=O)NC1CCCCC1	?	-5%	8%	11%	-1%	i
Cc1ccc(C)c(C(=O)c2c(N)c(-c3nc(-c4ccc5c(c4)OCO5)cs3)c3ccccn23)c1	i	.	.	.	.	i
c1ccc(CCNc2ncnc3ccccc23)cc1	?	9%	?	7%	2.1µM*	?
Cc1cnc(C(=O)Nc2ccc(F)cc2)cn1	i	2%	22%	-2%	2%	?
NS(=O)(=O)c1cccc(NC(=O)COC(=O)Cc2ccc(S(=O)(=O)N3CCOCC3)s2)c1	i	-2%	12%	-2%	14%	i
C=CC[C@@H](Cc1ccc(F)cc1)C(=O)OC[C@@H]1CCCN1C(=O)[C@H](CC=C)CC(=O)N(CCO)Cc1ccccc1	?	1%	-20%	1%	-7%	21µM*
O=[N+]([O-])/C=C/c1cn(Cc2ccc(F)cc2)c2ccccc12	i	?	?	?	11µM*	i
O=C(CC(=O)NC1CCCCC1)N/N=C/c1ccc(Cl)cc1	i	-4%	-4%	-19%	-2%	i
C=CCn1c(C)cc(C(=O)CSc2nnc(Cc3ccccc3)o2)c1C	i	10%	19%	23%	18%	i
Cc1ccc2nc(N/N=C/c3ccccc3C#N)nc(-c3ccccc3)c2c1	i	?	1%	13µM*	-6%	?
O=c1ccc2nc3ccccc3sc-2c1	i	.	?	.	?	i
